Assay [1] is described as follows: ATG_E_Box_CIS: Attagene CIS-FACTORIAL HepG2 Assay for human Enhancer Box (E-box) (AID 2282936). The following applies: HepG2 E-box cis-reporter transcription, actives raise or lower the signal. In a few lines:
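Endogenous transcription factor activity was sensed in human HepG2 liver cells through transfected cis-promoter reporter units. After 24 h of dosing, total RNA was reverse-transcribed and reporter cDNA resolved by capillary electrophoresis.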

The nature of assay [2]: ATG_M_61_CIS: Attagene CIS-FACTORIAL HepG2 Assay for M61 Transcription Factor (Internal Marker) (AID 2282937). To be noted: HepG2 Attagene CIS-FACTORIAL M61 internal marker reporter; actives raise or lower the signal. Put shortly: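 Using transiently transfected HepG2 liver cells, reporter transcript levels were assessed 24 h post-dosing by RT-PCR and capillary electrophoresis. Changes in either direction were fitted relative to DMSO controls.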

Assay [3] is described as follows: ATG_EGR_CIS: Attagene CIS-FACTORIAL HepG2 Assay for human Early Growth Response 1 (EGR1) (AID 2282938). To be noted: HepG2 Attagene CIS-FACTORIAL EGR reporter mRNA; actives raise or lower the signal. In a few lines: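 Fluorescent capillary-electrophoresis signal of reporter cDNA fragments serves as read-out. HepG2 cells bear transiently transfected cis-promoter reporter units and are exposed 24 h; gain- or loss-of-signal is fitted against DMSO.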

The nature of assay [4]: ATG_M_19_CIS: Attagene CIS-FACTORIAL HepG2 Assay for M19 Transcription Factor (Internal Marker) (AID 2282939). To be noted: HepG2 Attagene CIS-FACTORIAL M19 internal marker reporter; actives raise or lower the signal. Put shortly:
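HepG2 cells transiently transfected with cis-regulated multiple reporter transcription units were dosed for 24 h; reporter mRNA was quantified by RT-PCR, 6-FAM primer-extension labelling, HpaI digestion and capillary electrophoresis, with bidirectional fitting against DMSO baseline.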

A short description of assay [5]: ATG_Ets_CIS: Attagene CIS-FACTORIAL HepG2 Assay for human Erythroblast Transformation Specific (ETS) (AID 2282941). To be noted: HepG2 ETS cis-reporter transcription; AC50: actives raise or lower the signal unless noted; outcome: actives raise or lower the signal unless noted. Put shortly: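 Cis-regulated reporter mRNA induction in HepG2 (transient transfection), 24 h exposure, RT-PCR plus capillary electrophoresis detection; DMSO serves as negative control and baseline.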

Assay [6] can be described thus: ATG_FoxO_CIS: Attagene CIS-FACTORIAL HepG2 Assay for human Forkhead box O (FoxO) (AID 2282943). The following applies: HepG2 Attagene cis-reporter, FoxO element, mRNA; actives raise or lower the signal. In a few lines:
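Values reflect reporter mRNA induction or loss in HepG2 cells 24 h post-dosing, fitted bidirectionally with DMSO as negative control and baseline. Detection used RT-PCR and fluorescence capillary electrophoresis.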

Assay [7] in a line: ATG_GATA_CIS: Attagene CIS-FACTORIAL HepG2 Assay for human GATA Binding Protein (AID 2282944). The following applies: HepG2 GATA cis-element reporter, Attagene multiplex mRNA; actives raise or lower the signal. Put shortly: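 HepG2 cells transiently transfected with multiplexed cis-element reporter units reflecting endogenous transcription factor activity; reporter mRNA measured after 24 h dosing by RT-PCR, 6-FAM labeling, HpaI digestion and capillary electrophoresis. Bidirectional fitting versus DMSO baseline.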

A short description of assay [8]: ATG_GLI_CIS: Attagene CIS-FACTORIAL HepG2 Assay for human Zinc Finger Protein GLI1 (AID 2282945). The following applies: HepG2, Attagene cis-factorial reporter mRNA, GLI element; actives raise or lower the signal. Put shortly:
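HepG2 cells transiently transfected with cis-promoter multiplexed reporter units report endogenous transcription factor activity. After 24 h chemical exposure, reporter mRNA was quantified by RT-PCR, 6-FAM labelling, HpaI digestion and capillary electrophoresis, with bidirectional fitting against DMSO.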

Assay [9] can be described thus: ATG_ISRE_CIS: Attagene CIS-FACTORIAL HepG2 Assay for human Interferon Regulatory Factor 1 (IRF1) binding to an Interferon-Stimulated Response Element (ISRE) (AID 2282948). To be noted: HepG2 ISRE cis-reporter (Attagene), mRNA transcription readout; actives raise or lower the signal. Put shortly:
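Multiplexed mRNA reporter readout in human liver HepG2 cells: cis-element-driven reporters transfected, compound added for 24 h, transcripts amplified, fluorescently labelled and sized by capillary electrophoresis; curve fitting bidirectional against DMSO.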

A short description of assay [10]: ATG_M_32_CIS: Attagene CIS-FACTORIAL HepG2 Assay for M32 Transcription Factor (Internal Marker) (AID 2282949).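 Further: background control marker of the multiplexed CIS panel rather than a real target.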 To be noted: HepG2 Attagene cis-factorial M32 reporter, mRNA; actives raise or lower the signal. In a few lines:
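HepG2 transfectants (cis-regulated reporter transcription units) dosed 24 h. Reporter mRNA by RT-PCR plus CE, analysed as gain or loss relative to DMSO.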

Assay [11] can be described thus: ATG_M_06_CIS: Attagene CIS-FACTORIAL HepG2 Assay for M06 Transcription Factor (Internal Marker) (AID 2282950). The following applies: HepG2 Attagene CIS-FACTORIAL M06 internal marker reporter; actives raise or lower the signal. Put shortly:
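HepG2 cells transiently transfected with cis-regulated multiple reporter transcription units were exposed to chemical for 24 h; reporter mRNA was quantified by RT-PCR, 6-FAM primer labelling, HpaI digestion and capillary electrophoresis, fitted bidirectionally against DMSO.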

Assay [12] addresses Hypoxia-inducible factor 1-alpha (Homo sapiens) (UniProt Q16665). The assay is described as follows: ATG_HIF1a_CIS: Attagene CIS-FACTORIAL HepG2 Assay for human Hypoxia Inducible Factor 1 (HIF1A) (AID 2282951). The following applies: HepG2 Attagene cis-factorial HIF1a reporter transcription; actives raise or lower the signal. Put shortly:
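Endogenous-TF cis reporter readout, human HepG2 cells, 24 h incubation; mRNA detected via RT-PCR and capillary electrophoresis fluorescence; DMSO-normalised bidirectional fitting.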

In assay [13] the target is Hepatocyte nuclear factor 6 (Homo sapiens) (UniProt Q9UBC0). As to the kind of experiment: ATG_HNF6_CIS: Attagene CIS-FACTORIAL HepG2 Assay for human Hepatocyte Nuclear Factor 6 (HNF6) (AID 2282952). The following applies: HepG2 Attagene cis-factorial HNF6 reporter transcription; actives raise or lower the signal. Put shortly:
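Readout: fluorescent reporter-transcript fragments resolved by capillary electrophoresis after RT-PCR, reflecting endogenous factor activity in transfected HepG2. Exposure 24 h. Gain or loss of signal fitted bidirectionally against DMSO.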

Assay [14] deals with Heat shock factor protein 1 (Homo sapiens) (UniProt Q00613). As to the kind of experiment: ATG_HSE_CIS: Attagene CIS-FACTORIAL HepG2 Assay for human Heat Shock Transcription Factor 1 (HSE) (AID 2282953). The following applies: HepG2 HSE cis-reporter, Attagene RNA transcription; actives raise or lower the signal. Put shortly: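 HepG2 cells transiently transfected with multiple reporter transcription units under cis-regulatory promoter control, measuring endogenous transcription factor activity. After 24 h chemical exposure, reporter mRNA quantified by RT-PCR, fluorescent labelling, HpaI digestion and capillary electrophoresis; bidirectional fit versus DMSO.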
Sequence of Heat shock factor protein 1 (Homo sapiens) (Q00613 whole entry, looked up): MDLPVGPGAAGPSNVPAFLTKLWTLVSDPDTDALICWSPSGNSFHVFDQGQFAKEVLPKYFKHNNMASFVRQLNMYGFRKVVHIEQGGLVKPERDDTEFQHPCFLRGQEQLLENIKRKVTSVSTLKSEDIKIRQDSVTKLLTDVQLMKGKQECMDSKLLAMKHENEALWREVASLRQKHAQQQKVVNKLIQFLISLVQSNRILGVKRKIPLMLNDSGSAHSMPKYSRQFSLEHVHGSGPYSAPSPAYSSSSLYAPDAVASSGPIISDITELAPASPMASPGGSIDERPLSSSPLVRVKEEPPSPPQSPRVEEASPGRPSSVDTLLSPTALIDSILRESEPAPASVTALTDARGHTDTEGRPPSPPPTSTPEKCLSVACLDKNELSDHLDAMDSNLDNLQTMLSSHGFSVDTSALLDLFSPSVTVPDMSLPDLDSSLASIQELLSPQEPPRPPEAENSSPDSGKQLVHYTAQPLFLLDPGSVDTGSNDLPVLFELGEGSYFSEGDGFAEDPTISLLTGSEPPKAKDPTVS

Assay [15] is described as follows: ATG_MRE_CIS: Attagene CIS-FACTORIAL HepG2 Assay for human Metal Responsive Element (MRE) (AID 2282954). To be noted: HepG2 MRE cis-reporter transcription, Attagene multiplex; actives raise or lower the signal. In a few lines: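 Cells were transfected with cis-promoter reporter transcription units, then dosed for 24 h. RNA was reverse-transcribed, amplified, fluorescently labelled and resolved by capillary electrophoresis, and activity was fitted in both directions relative to DMSO.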

Assay [16] in a line: ATG_PBREM_CIS: Attagene CIS-FACTORIAL HepG2 Assay for human Phenobarbital-responsive Enhancer Module (PBREM) (AID 2282955). To be noted: HepG2 PBREM cis-reporter, Attagene multiplexed transcription; actives raise or lower the signal. Put shortly:
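Readout: reporter mRNA, fluorescent RT-PCR fragments separated by capillary electrophoresis. System: HepG2 transiently transfected with cis-regulated reporter units. Exposure: 24 h. Analysis: bidirectional, DMSO baseline.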

Assay [17] can be described thus: ATG_ERE_CIS: Attagene CIS-FACTORIAL HepG2 Assay for Estrogen Response Element (ERE) (AID 2282940). To be noted: HepG2 ERE cis-reporter, Attagene RNA transcript; actives raise or lower the signal. Put shortly: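 HepG2 cells transiently transfected with cis-promoter-driven multiplexed reporter transcription units report endogenous TF activity. After 24 h compound exposure, reporter mRNA is quantified by RT-PCR with capillary electrophoresis fluorescence; bidirectional fitting versus DMSO baseline.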

For assay [18], the target named is Hepatocyte nuclear factor 3-beta (Homo sapiens) (UniProt Q9Y261). As to the kind of experiment: ATG_FoxA2_CIS: Attagene CIS-FACTORIAL HepG2 Assay for human Forkhead box A2 (FOXA2) (AID 2282942). The following applies: HepG2 cis-reporter transcription factor activity, 24 h; actives raise or lower the signal. Put shortly: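 Fluorescence signal of reporter cDNA fragments, separated by capillary electrophoresis, reflects endogenous transcription factor activity in transfected HepG2 after 24 h. Both increases and decreases fitted against DMSO.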
Sequence of Hepatocyte nuclear factor 3-beta (Homo sapiens) (Q9Y261 whole entry, looked up, the tested form may be a part): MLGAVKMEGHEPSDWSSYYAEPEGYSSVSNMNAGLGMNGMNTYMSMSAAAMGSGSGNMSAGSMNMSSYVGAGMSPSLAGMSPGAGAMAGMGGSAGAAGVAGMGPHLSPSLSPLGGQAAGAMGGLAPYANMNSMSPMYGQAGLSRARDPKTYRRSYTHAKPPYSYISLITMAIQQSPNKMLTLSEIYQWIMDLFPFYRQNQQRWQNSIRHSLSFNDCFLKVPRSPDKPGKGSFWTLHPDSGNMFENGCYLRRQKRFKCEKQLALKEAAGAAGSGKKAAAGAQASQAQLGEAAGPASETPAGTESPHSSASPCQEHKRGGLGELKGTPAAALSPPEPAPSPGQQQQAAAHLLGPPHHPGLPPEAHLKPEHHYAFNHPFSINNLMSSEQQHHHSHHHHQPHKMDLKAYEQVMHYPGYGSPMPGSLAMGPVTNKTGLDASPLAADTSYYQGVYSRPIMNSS

In assay [19] the target is Bile acid receptor (Homo sapiens) (UniProt Q96RI1). As to the kind of experiment: ATG_IR1_CIS: Attagene CIS-FACTORIAL HepG2 Assay for human Nuclear Receptor Subfamily 1 Group H Member 4 (NR1H4), IR1 submotif (AID 2282946). The following applies: IR1 reporter transcription, actives raise or lower the signal. Put shortly: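 Readout: reporter transcript levels by RT-PCR with fluorescent capillary electrophoresis, from HepG2 cells transiently transfected with multiplexed cis-regulated reporters and dosed 24 h. Gain- or loss-of-signal fitted versus DMSO negative control.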
Sequence of Bile acid receptor (Homo sapiens) (Q96RI1 whole entry, looked up): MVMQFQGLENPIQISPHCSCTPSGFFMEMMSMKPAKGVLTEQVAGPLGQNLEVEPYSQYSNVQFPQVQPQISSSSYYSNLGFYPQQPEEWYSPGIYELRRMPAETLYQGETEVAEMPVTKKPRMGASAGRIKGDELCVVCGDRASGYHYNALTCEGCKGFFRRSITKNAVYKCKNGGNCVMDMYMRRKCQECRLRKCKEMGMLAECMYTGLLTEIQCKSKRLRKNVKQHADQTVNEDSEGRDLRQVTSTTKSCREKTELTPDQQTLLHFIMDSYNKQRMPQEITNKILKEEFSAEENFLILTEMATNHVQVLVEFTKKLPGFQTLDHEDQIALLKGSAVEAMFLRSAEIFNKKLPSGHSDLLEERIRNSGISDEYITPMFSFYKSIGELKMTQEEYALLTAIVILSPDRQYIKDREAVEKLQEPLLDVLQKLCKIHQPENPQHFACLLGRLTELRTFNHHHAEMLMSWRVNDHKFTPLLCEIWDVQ

The nature of assay [20]: ATG_GRE_CIS: Attagene CIS-FACTORIAL HepG2 Assay for human Glucocorticoid Response Elements (GRE) (AID 2282947). The following applies: HepG2 GRE cis-reporter, Attagene multiplex mRNA; AC50: actives raise or lower the signal unless noted; outcome: actives raise or lower the signal unless noted. Put shortly: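 Cells (HepG2) bearing transfected cis-promoter reporter transcription units were treated with chemical for 24 hours. Reporter mRNA was measured via RT-PCR with capillary electrophoresis, and activity was fitted in both directions relative to DMSO.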

This is an account of results in PubChem BioAssay (EPA / NIEHS).

As usually defined, the AC50 is the concentration at which the activity in the assay is half-maximal.

Several values for one entry are separate records, joined by “and”; a condition that tells them apart may be missing. Equal entries are not always repeated. The source holds several records for some structures; these can differ, active in one and inactive in another. Activity calls are given as the source filed them. How the source made its calls: active means hit-call score of the fitted dose curve at least 0.9, where 1 is the maximum; inactive means score below 0.9.

Sequence of Hypoxia-inducible factor 1-alpha (Homo sapiens) (Q16665 whole entry, looked up): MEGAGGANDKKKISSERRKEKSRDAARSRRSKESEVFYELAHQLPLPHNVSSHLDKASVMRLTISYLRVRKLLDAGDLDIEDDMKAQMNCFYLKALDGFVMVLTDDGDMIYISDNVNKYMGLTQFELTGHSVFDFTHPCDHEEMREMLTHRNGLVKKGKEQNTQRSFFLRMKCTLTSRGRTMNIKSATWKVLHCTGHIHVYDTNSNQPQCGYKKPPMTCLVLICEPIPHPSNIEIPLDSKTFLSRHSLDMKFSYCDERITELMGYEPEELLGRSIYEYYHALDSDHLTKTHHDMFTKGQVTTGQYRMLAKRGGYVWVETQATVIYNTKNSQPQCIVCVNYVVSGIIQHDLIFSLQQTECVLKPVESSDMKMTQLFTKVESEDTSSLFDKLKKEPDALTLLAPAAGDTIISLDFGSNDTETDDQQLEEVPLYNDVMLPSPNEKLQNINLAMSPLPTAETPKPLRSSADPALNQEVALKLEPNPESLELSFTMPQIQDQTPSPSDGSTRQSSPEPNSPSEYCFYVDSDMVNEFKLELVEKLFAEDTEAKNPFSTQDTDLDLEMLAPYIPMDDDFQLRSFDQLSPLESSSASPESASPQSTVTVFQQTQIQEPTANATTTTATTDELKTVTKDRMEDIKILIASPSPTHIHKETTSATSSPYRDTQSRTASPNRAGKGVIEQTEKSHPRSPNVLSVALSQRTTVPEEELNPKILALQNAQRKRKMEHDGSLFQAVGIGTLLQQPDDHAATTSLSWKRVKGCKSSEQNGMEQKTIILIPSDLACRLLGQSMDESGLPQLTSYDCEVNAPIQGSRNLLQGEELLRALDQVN
Sequence of Hepatocyte nuclear factor 6 (Homo sapiens) (Q9UBC0 whole entry, looked up, the tested form may be a part): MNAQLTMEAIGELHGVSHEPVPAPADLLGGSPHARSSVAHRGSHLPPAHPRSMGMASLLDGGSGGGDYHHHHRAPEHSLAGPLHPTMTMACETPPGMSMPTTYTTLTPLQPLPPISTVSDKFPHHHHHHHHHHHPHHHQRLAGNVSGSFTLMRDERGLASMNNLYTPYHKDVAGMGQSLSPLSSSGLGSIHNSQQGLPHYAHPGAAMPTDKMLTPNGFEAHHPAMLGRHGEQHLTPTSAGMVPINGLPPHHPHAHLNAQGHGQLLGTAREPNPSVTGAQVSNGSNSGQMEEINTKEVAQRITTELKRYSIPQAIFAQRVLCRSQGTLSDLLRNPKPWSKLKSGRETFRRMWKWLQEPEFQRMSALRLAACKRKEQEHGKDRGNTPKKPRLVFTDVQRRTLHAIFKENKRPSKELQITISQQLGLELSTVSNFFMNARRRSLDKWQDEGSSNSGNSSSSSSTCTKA

In the case of `O=C1OC2(c3ccccc31)c1cc(I)c(O)c(I)c1Oc1c2cc(I)c(O)c1I`, the half-maximal activity concentration (AC50) in [1] is 34.6 µM (active); in assay [3] it was 36.1 µM (active) and 29.8 µM (active); in assay [12], 21.2 µM (active) and 34.4 µM (active); in assay [15], 36.3 µM (active) and 35.2 µM (active); in assay [16], 21 µM (active) and 18.6 µM (active). Further, the outcome in [1], in assay [2], in assay [3], in assay [4], in assay [5] and in [6] was inactive. Further, the outcome in [7], in assay [8], in [9], in assay [10], in [11] and in assay [12] was inactive. Besides, the outcome in [13], in assay [14], in assay [15] and in assay [16] was inactive.

On to `CCCCCCCCCCCCCCCCCC[N+](C)(C)Cc1ccccc1`, for which the AC50 was 18.4 µM (active) in assay [1], 79.2 µM (active) in assay [20], 10.1 µM (active) in assay [13] and 7.27 µM (active) in [15]. Besides, the result in assay [2], in [3], in [4], in [17], in assay [5] and in assay [18] was inactive. Moreover, the call in [6], in assay [7], in assay [19], in assay [10], in [11] and in assay [12] was inactive. The outcome in [14] and in [16] was inactive.

Take `CC(C)CCOCCC(C)C`: the result in [1], in assay [2], in assay [3], in assay [4], in assay [5] and in assay [18] was inactive. In addition, the compound was called inactive in assay [6], in assay [7], in assay [8], in [19], in assay [20] and in assay [10]. In addition, the call in [11], in [12], in assay [13], in [14], in [15] and in assay [16] was inactive. Further, the AC50 in assay [17] was 26.8 µM (active).
